# Assay results from the supplement of paper PMC3334620.
# Over roughly 33,000 sequences, “E-score (-0.5 to 0.5)” has its median near -0.036; the highest 2% begin near 0.37. For the sample, the highest values were picked, then their nearest neighbours and some sequences at random.
# Target: T1, Yer064c (UniProt P40041)
# T1 sequence: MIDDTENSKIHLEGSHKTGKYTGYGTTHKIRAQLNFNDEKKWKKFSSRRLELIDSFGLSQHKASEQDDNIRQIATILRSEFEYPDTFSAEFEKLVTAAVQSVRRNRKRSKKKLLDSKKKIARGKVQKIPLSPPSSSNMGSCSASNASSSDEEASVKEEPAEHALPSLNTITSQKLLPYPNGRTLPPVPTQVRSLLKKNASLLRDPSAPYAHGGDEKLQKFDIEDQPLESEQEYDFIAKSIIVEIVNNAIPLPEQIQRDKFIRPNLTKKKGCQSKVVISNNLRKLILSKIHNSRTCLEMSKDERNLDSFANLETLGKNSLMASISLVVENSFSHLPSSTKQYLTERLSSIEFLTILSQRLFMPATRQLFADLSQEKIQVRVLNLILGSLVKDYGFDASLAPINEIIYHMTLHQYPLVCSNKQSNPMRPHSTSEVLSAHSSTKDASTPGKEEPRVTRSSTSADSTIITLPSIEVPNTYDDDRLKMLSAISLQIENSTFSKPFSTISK
# Assay: PBM E-score (8-mer binding enrichment) (E-score (-0.5 to 0.5)); higher = stronger / more preferred TF binding
# Settings: protein concentration: 200 nM; construct: GST-full length
# Method in brief: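 GST-tagged yeast TFs (full-length or DNA-binding domain) were made by PURExpress in vitro transcription/translation and applied at about 100-200 nM to universal all-10-mer Agilent arrays. The arrays were made double-stranded by primer extension, on fresh or once-stripped slides. Bound protein was detected with fluorescent anti-GST, and scans were normalised with masliner. Each ungapped eight-base word, pooled with its reverse complement, received an E-score (modified Wilcoxon-Mann-Whitney statistic) from the Universal PBM Analysis Suite.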
row,Sequence,PBM E-score
1,AAGGAGTG,-0.187
2,AGTGATTA,0.4
3,CAAAAGCC,-0.227
4,CACCGTAC,-0.0293
5,CATCCACC,-0.0348
6,GCTACGAA,-0.0422
7,AACTCTGC,0.0728
8,AAACACAC,0.0803
9,GAAGCGTA,-0.151
10,CGGAGTCC,0.307
11,AGATAGGA,-0.126
12,GCAGACTA,0.309
13,ACTGCGGA,-0.0234
14,GGTAGTAA,0.0578
15,ACTCACAC,0.364
16,GATGATGA,0.256
17,AGTGATTC,0.405
18,AAGAGAGG,-0.104
19,CACGACTG,0.238
20,ATAGGATG,0.0522
21,GGAGTCCC,0.189
22,ATTCATGG,0.224
23,GACTTAAA,0.325
24,AGTAATCG,0.186
25,CTGAGTAA,0.204

row,Sequence,PBM E-score
1,ACGATTCG,0.0252
2,ACGATACT,-0.155
3,GAGAAGCC,-0.201
4,CTGGAGTC,0.39
5,GACGACTA,0.415
6,CAAGACGC,-0.166
7,AATCAGAT,0.329
8,AACATTAA,-0.00496
9,AGCGAGTA,0.115
10,AGACTAAG,0.383
11,CCGAGTCC,0.195
12,ACTCGTAT,0.107
13,ATTTGGCG,-0.116
14,GGTTTACA,-0.0888
15,AAGGACGA,-0.0247
16,GAGAGTCC,0.256
17,AAAGAGTA,0.0885
18,TAGCCACA,0.14
19,CAGCAAGA,-0.11
20,CAAGTCAA,0.196
21,CGACTATA,0.374
22,TATTCAGA,0.0473
23,AATATATC,-0.0361
24,AACTCAGA,0.164
25,AACTCGCA,0.0388

row,Sequence,PBM E-score
1,CTTCCGCC,-0.183
2,CCTCAGTC,0.326
3,AATGACGA,0.0304
4,AGCCATAG,0.199
5,GCAGAACC,-0.118
6,ACACGTGC,-0.0356
7,AGTCATTA,0.487
8,ATTCAGTC,0.341
9,AAGATTTA,0.136
10,TACGACAA,0.0113
11,CAAGATTA,0.199
12,CCTTACAG,-0.2
13,GATTCCGA,0.276
14,AGCGGATG,-0.0548
15,AATTAGTA,0.103
16,ACCGAACT,-0.0318
17,AATCATAA,0.418
18,CTGACTTA,0.407
19,CACCAACC,-0.0246
20,CATTAGTA,0.257
21,ACCGGCAG,-0.243
22,ATTCCTAA,0.183
23,AGTCATCA,0.485
24,CGCGGTAG,-0.0407
25,TGTGCTAA,0.0249

row,Sequence,PBM E-score
1,ATCGATGC,-0.198
2,GCCAACCC,-0.343
3,AAGAATCA,0.392
4,CTGTCATA,0.0424
5,AGTCGTTG,0.326
6,CCTGATTA,0.344
7,ATAATCAC,0.385
8,AAGGGAGA,0.039
9,AGAGTCAG,0.457
10,CATGAATA,0.178
11,CACTTTAC,0.0259
12,CTCATGAG,0.3
13,CGTCGTGA,0.0738
14,GCGTCAAC,-0.156
15,CCTGACGC,-0.133
16,CACTTACC,0.0118
17,TAGACTCA,0.413
18,AACTTCCG,0.0922
19,ACAATCAT,0.385
20,ACTCAGTG,0.251
21,AAGTCAAT,0.305
22,CCGAGGAC,-0.0294
23,GTTAATTA,0.0895
24,GGTAATTA,0.0662
25,AACCAGTC,0.171

row,Sequence,PBM E-score
1,ACTTATCG,0.0591
2,ACAACATC,-0.143
3,GAGTCAAA,0.461
4,AGAGACAG,-0.0696
5,ATAGGGGC,-0.262
6,AATCAGCC,0.355
7,ATCTTCCG,-0.0471
8,AGCTGTCG,-0.196
9,ATGTAGTC,0.382
10,CAGAGGGA,-0.199
11,AGTCGCTC,0.382
12,ACGTCACC,-0.162
13,ATTTAATC,0.366
14,AGGATTCA,0.24
15,ATGGCTTG,-0.159
16,AGTCAAAA,0.408
17,AGACGACG,-0.265
18,GTGACTTA,0.443
19,AGTCTTAG,0.408
20,GGAGACCA,-0.176
21,AATGAGTA,0.389
22,TAAGACAA,-0.0363
23,AGTTTCTC,-0.105
24,GTTGACTA,0.457
25,ATCGTCAA,0.0919

row,Sequence,PBM E-score
1,AGTCAAGA,0.414
2,GGCAGTCA,0.445
3,ACGAGTCA,0.48
4,GTCTTGTA,0.0119
5,AATCACAA,0.362
6,AGAGTCCT,0.298
7,GCGCGACA,-0.0346
8,CCGGCATC,-0.251
9,ATGAGTCC,0.442
10,CAGCTTTA,-0.123
11,CGGGTAAC,-0.0478
12,CGTCAGTC,0.291
13,AGGATGTC,0.00214
14,GTGACTAA,0.488
15,ATTCATAG,0.166
16,GAGACTGC,0.217
17,GGGACTAA,0.323
18,ATGACTAG,0.48
19,CGTACTCA,0.335
20,CGGCTGAA,0.0435
21,AAGTAGTG,-0.157
22,CAACAGGG,-0.202
23,GTAGCATA,-0.262
24,ACTCAAAT,0.294
25,AAGACTAT,0.417

row,Sequence,PBM E-score
1,AATTCAAC,-0.0608
2,GCGATTGA,0.145
3,AACGGAAC,-0.134
4,CCCGCGAA,0.0838
5,AAGAGTCT,0.355
6,GGTCAATA,0.108
7,TACGGCGA,-0.108
8,ACCACGGG,-0.0993
9,AGTTGCCA,-0.223
10,ACGGCCTC,-0.163
11,CAGAGTCG,0.324
12,ATAGTCGG,0.256
13,ATGATTGA,0.423
14,ATTCAGTG,0.214
15,ACATGACA,0.155
16,CACTCAGC,-0.0645
17,GCGACTAA,0.442
18,AAGTAGTC,0.415
19,AGCCCAAA,0.141
20,AGACTAGC,0.251
21,AAGGATCC,-0.15
22,CCACAAAG,-0.0168
23,ACGTCACT,-0.0404
24,GAGAGCGA,-0.0993
25,ACAATCTC,-0.108

row,Sequence,PBM E-score
1,CCTTAGTC,0.41
2,AGGTCATA,0.171
3,CACTCCAC,0.0622
4,ATGGAGTG,-0.143
5,AACCAACC,-0.128
6,CATCTACG,0.104
7,CACTCTTA,-0.016
8,CCGGCAAG,-0.156
9,GGTAGTGA,0.0671
10,ATTCATTC,0.122
11,ATTGACTA,0.428
12,CCACTAAA,-0.0544
13,CCGGTGAG,0.0747
14,GATTATGC,0.112
15,CACTACAA,0.0688
16,CTTGACGC,-0.268
17,CATTCAAA,-0.0755
18,AAGACTAC,0.413
19,AGGACTAC,0.341
20,CTAGAAAC,0.0516
21,GACCGGTC,-0.369
22,AGACGACC,-0.0204
23,ACAAGGGA,-0.248
24,CAGAAGGA,-0.151
25,TCGCTCCA,-0.0823

row,Sequence,PBM E-score
1,AGAAGTCC,-0.056
2,AGACGAAT,0.00164
3,ACGATAAC,-0.0162
4,CCAGAACC,-0.1
5,AAGTGACT,0.453
6,TACTGATA,0.0643
7,GAGGACTA,0.369
8,CCCGGACG,-0.193
9,CTGACCCC,-0.221
10,AGACTAAC,0.413
11,GTGAGAAA,-0.0285
12,TACTTATA,0.116
13,AAATCATC,0.403
14,ATGACGTA,0.0562
15,AGTAAAGG,0.0771
16,GTCGACTA,0.335
17,AAAGAGCA,-0.0916
18,CGGACTCA,0.411
19,ACTGTCCG,-0.022
